Test results taken from PubChem BioAssay.
The source made the active and inactive calls. Unless noted, no rule for the calls is given here.

Experiments:
[1] = test system: XIP peptide (Xip251-270) binding; experiment: small-molecule binders of XIP peptide, primary screen, biochemical, small-molecule microarray, fluorescence 635/667 nm, 0.1 µg/mL protein (AID 1182); settings: fluorescent protein binding, 635 nm, higher = more signal, called active from +8 up or from −8 down
XIP peptide (Xip251-270) = experiment: small-molecule binders of XIP peptide, primary screen, biochemical, small-molecule microarray, fluorescence 635/667 nm, 0.5 µg/mL protein (AID 1183); settings: small-molecule microarray binding, fluorescence 635 nm; higher = more signal
[2] = Plasmodium falciparum growth inhibition, primary screen, strain 3D7, DAPI fluorescence, 100 nL (AID 1184);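 also: parasites grown inside human red blood cells in medium with human serum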; settings: P. falciparum 3D7 growth, 3 d, higher = more signal
[3] = target: Homeobox protein Hox-A13 (Mus musculus) (UniProt Q62424); experiment: inhibitors of HoxA13-DNA binding, primary screen, biochemical, fluorescence polarization, labeled oligonucleotide (AID 1185); settings: 15 min, higher = more signal, called active from +8 up or from −8 down
Sequence of Homeobox protein Hox-A13 (Mus musculus) (Q62424 whole entry, looked up): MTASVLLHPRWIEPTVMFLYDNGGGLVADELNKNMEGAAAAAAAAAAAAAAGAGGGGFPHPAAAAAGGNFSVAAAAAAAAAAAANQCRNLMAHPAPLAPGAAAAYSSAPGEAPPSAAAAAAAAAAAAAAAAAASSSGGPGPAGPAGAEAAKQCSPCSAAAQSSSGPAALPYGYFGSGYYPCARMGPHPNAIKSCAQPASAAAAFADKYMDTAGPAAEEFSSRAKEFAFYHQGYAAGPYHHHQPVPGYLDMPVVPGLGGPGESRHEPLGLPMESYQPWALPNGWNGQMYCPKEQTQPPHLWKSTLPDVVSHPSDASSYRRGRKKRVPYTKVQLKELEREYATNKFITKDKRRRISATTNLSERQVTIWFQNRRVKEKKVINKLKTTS

[4] = inhibitors of hydroxyurea-induced Chk1 phosphorylation, primary screen, imaging, HeLa, phospho-Chk1 antibody, percent positive cells (AID 1186); settings: hydroxyurea-induced phospho-Chk1 immunofluorescence imaging, higher = more signal
[5] = inhibitors of hydroxyurea-induced Chk1 phosphorylation, primary screen, imaging, HeLa, phospho-Chk1 nuclear intensity (AID 1187); settings: hydroxyurea-induced phospho-Chk1 immunofluorescence imaging, higher = more signal

SMILES	composite z-score [1]	composite z-score (XIP peptide (Xip251-270))	z-score [2]	z-score [3]	z-score [4]	z-score [5]
[N-]=[N+]=NCc1ccccc1[C@@H]1OC(c2ccc(OCCCO)cc2)=N[C@]1(Cc1ccccc1N=[N+]=[N-])C(=O)N1CCCCC1	0.111 (inactive)	0.724	-2.16	-1.44 (inactive)	-0.234 (inactive)	-0.0332 (inactive)
[N-]=[N+]=NCc1ccccc1[C@H]1OC(c2ccc(OCCCO)cc2)=N[C@@]1(CCS(=O)(=O)c1ccccc1)C(=O)NCc1ccccc1	-0.165 (inactive)	0.68	-2.28	-0.495 (inactive)	-0.189 (inactive)	0.283 (inactive)
COc1ccc(C#Cc2ccc3c(c2)[C@]2(C(=O)N3)[C@H](C(=O)Nc3nc4ccccc4s3)[C@H]3C(=O)O[C@H](c4ccccc4)[C@H](c4ccccc4)N3[C@@H]2c2ccccc2OCCO)cc1	0.416 (inactive)	0.598	-2.21	-0.889 (inactive)	-0.347 (inactive)	-0.392 (inactive)
C=CC1c2cc(O)c(OC)cc2CCN1Cc1ccc([N+](=O)[O-])o1 (stereo not given)	0.835 (inactive)	0.905	-0.83	-4.18 (inactive)	-0.131 (inactive)	0.406 (inactive)
COc1cc(C(O)C2C=CC3C(=O)N(Cc4ccccc4)C(=O)C3N2n2cnnc2)cc(OC)c1OC (stereo not given)	0.494 (inactive)	0.435	0.551	-1.38 (inactive)	0.102 (inactive)	0.263 (inactive)
C=C(/C(=C/C[C@@H](OC(C)=O)c1ccc(CO)o1)c1cc(C(=O)OC)ccc1OC)C(C)C	0.698 (inactive)	0.135	-0.485	-4.95 (inactive)	0.623 (inactive)	0.273 (inactive)
COCCCNC(=O)[C@@]1(c2ccc([N+](=O)[O-])cc2)CC(=O)N(C(C)C)[C@@H]1c1ccc(CO)cc1	-1.3 (inactive)	0.64	0.382	-0.803 (inactive)	0.0991 (inactive)	0.621 (inactive)
CC(=O)N1CC(C(O)C2C=CC3C(=O)NC(=O)C3N2Nc2ccc(Cl)cc2Cl)c2ccccc21 (stereo not given)	0.111 (inactive)	0.0205	-0.252	-4.92 (inactive)	0.358 (inactive)	0.492 (inactive)
COc1ccc([Si](C)(C)[C@H]2[C@H](CCO)O[C@@]3(C(=O)N(Cc4ccccc4)c4ccc(N5CCOC5=O)cc43)[C@@H]2C)cc1	0.16 (inactive)	0.52	-1.75	-3.27 (inactive)	-0.796 (inactive)	-0.721 (inactive)
COc1cc2c(cc1O)C(c1cccs1)N(Cc1sc3ccccc3c1Cl)CC2 (stereo not given)	0.791 (inactive)	0.867	-1.66	-1.54 (inactive)	0.326 (inactive)	0.638 (inactive)
CCCCCN1CC=CC23O[C@@H]4C=CCOC(=O)[C@@H]4[C@H]2C(=O)N(CCO)[C@@H]3C1=O (stereo not given in full)	0.647 (inactive)	-0.311	1.34	-3.88 (inactive)	-0.542 (inactive)	-0.562 (inactive)
CCCC=C(CCC)[C@@H](NC(=O)CCc1ccccc1)c1ccc(C(F)(F)F)cc1	-0.143 (inactive)	0.75	-1.65	-3.8 (inactive)	0.007 (inactive)	-0.287 (inactive)
CC(C)OC(=O)CC(=O)CC(O)c1ccc([N+](=O)[O-])cc1 (stereo not given)	0.319 (inactive)	0.469	0.697	-1.67 (inactive)	-0.0884 (inactive)	-0.438 (inactive)
C=CCN1C(=O)[C@]2(O[C@H](CCO)[C@@H]([Si](C)(C)c3ccc(OC)cc3)[C@@H]2C)c2cc(NC(=O)c3ccc(OC)cc3)ccc21	-0.129 (inactive)	0.456	-2.64	-5.32 (inactive)	-0.97 (inactive)	-0.881 (inactive)
COc1ccc([Si](C)(C)[C@@H]2[C@@H](CCn3cc([C@H](O)c4ccccc4)nn3)O[C@]3(C(=O)N(Cc4cccc(N5C(=O)c6cccc7cccc5c67)c4)c4ccccc43)[C@H]2C)cc1	0.368 (inactive)	0.45	-2.38	-1.19 (inactive)	-0.779 (inactive)	-1.33 (inactive)
Cc1ccc(S[C@]2(C(=O)NCc3ccccc3)CC(=O)N(Cc3cc(C(F)(F)F)cc(C(F)(F)F)c3)[C@@H]2c2ccc(CO)cc2I)cc1	1.16 (inactive)	-0.474	-0.261	-1.82 (inactive)	0.0563 (inactive)	0.249 (inactive)
CC(C)C(=C=CC[C@@H](O)c1cccc(OCCO)c1)C[C@@H](O)c1ccccn1	-0.0008 (inactive)	0.29	-0.0244	-5.17 (inactive)	-0.122 (inactive)	0.156 (inactive)
Cc1ccc(F)cc1S(=O)(=O)N[C@@H]1CCN(Cc2cccc3[nH]ccc23)C1	-0.605 (inactive)	0.578	-0.797	-3.62 (inactive)	-0.561 (inactive)	-0.948 (inactive)

SMILES	composite z-score [1]	composite z-score (XIP peptide (Xip251-270))	z-score [2]	z-score [3]	z-score [4]	z-score [5]
C=C(C)[C@@H]1CC=C(C(O)C2C=CC3C(=O)N(c4ccccc4)C(=O)C3N2Nc2ccc(C#N)cc2)CC1 (stereo not given in full)	0.476 (inactive)	0.642	0.807	1.21 (inactive)	-0.169 (inactive)	0.008 (inactive)
CN(C)CCCNC(=O)[C@@H]1c2ccccc2C(=O)N(C2CCCCC2)[C@H]1c1ccc(CO)cc1	2.33 (inactive)	0.834	-1.99	1.8 (inactive)	0.208 (inactive)	0.393 (inactive)
CC(C)CNC(=O)[C@@]1(C)c2ccccc2C(=O)N(Cc2cc(C(F)(F)F)cc(C(F)(F)F)c2)[C@H]1c1ccc(CO)cc1	-0.337 (inactive)	0.145	-0.607	-2.63 (inactive)	0.0613 (inactive)	0.447 (inactive)
[N-]=[N+]=Nc1ccccc1C[C@@]1(C(=O)O)N=C(c2ccc(OCCCO)cc2)O[C@@H]1c1ccccc1N=[N+]=[N-]	0.0588 (inactive)	0.736	-1.74	-5.17 (inactive)	-0.267 (inactive)	-0.317 (inactive)
COC(=O)C(CC#Cc1ccc2c(c1)[C@]1(C(=O)N2)[C@H](c2ccc(OCCO)cc2)N2[C@H](c3ccccc3)[C@H](c3ccccc3)OC(=O)[C@H]2[C@@H]1C(=O)N1CCN(c2ncccn2)CC1)C(=O)OC	0.398 (inactive)	0.775	-2.2	0.338 (inactive)	-0.0604 (inactive)	-0.282 (inactive)
[N-]=[N+]=NCc1ccccc1[C@@H]1OC(c2ccc(OCCCO)cc2)=N[C@]1(Cc1ccccc1)C(=O)NCCN1CCOCC1	-0.256 (inactive)	0.77	-2.2	-1.66 (inactive)	-0.294 (inactive)	-0.108 (inactive)
COCCOC(=O)N1C(=O)[C@@]2(c3cc(C#CCNC(N)=O)ccc31)[C@H](c1ccc(OCCO)cc1)N1[C@H](c3ccccc3)[C@H](c3ccccc3)OC(=O)[C@H]1[C@@H]2C(N)=O	0.236 (inactive)	0.442	0.691	-2.25 (inactive)	0.139 (inactive)	0.189 (inactive)
O=C1C2C=CC(C(O)c3cc(C(F)(F)F)cc(C(F)(F)F)c3)N(Nc3ccccc3F)C2C(=O)N1c1ccccc1 (stereo not given)	1.22 (inactive)	0.481	0.915	-2.39 (inactive)	0.563 (inactive)	0.544 (inactive)
O=C(NCCN1CCOCC1)[C@@H]1c2ccccc2C(=O)N(Cc2ccccc2)[C@H]1c1ccc(CO)cc1	-0.181 (inactive)	-0.314	0.681	-3.79 (inactive)	-0.697 (inactive)	-0.974 (inactive)
O=C1C[C@@](C(=O)NCc2ccccc2)(c2ccc([N+](=O)[O-])cc2)[C@@H](c2ccc(CO)cc2I)N1CC12CC3CC(CC(C3)C1)C2	0.239 (inactive)	0.692	-1.48	-2.19 (inactive)	-0.114 (inactive)	-0.147 (inactive)
CC(C)CCC[C@@H](C)[C@H]1CC[C@@]2(C)C3=C(CC[C@]12C)[C@@]1(C)CC[C@H](OC(=O)c2ccccc2)C(C)(C)C1CC3 (stereo not given in full)	0.276 (inactive)	0.0627	-0.544	-1 (inactive)	-0.531 (inactive)	-0.299 (inactive)
C#C[C@@H](CC)O[Si](C#CCCCC#N)(C(C)C)C(C)C	1.09 (inactive)	0.261	-0.574	-1.27 (inactive)	0.33 (inactive)	0.0685 (inactive)
COCC(=C=CC[C@@H](O)c1cccc(OCCO)c1)CCO	1.14 (inactive)	-0.347	-0.315	-1.85 (inactive)	-1.38 (inactive)	-0.0691 (inactive)
O=C1N[C@@H](Cc2ccccc2)C(=O)N2[C@@H]1C[C@@H](C(=O)O)[C@H]2c1ccc(O)cc1	0.24 (inactive)	0.649	-0.394	-2.41 (inactive)	-0.0256 (inactive)	0.0853 (inactive)
COC(=O)[C@@]1(Cc2ccc(OC)cc2)[C@H]2c3cc(C(=O)N4CCCC4)n(Cc4ccc(OC(F)(F)F)cc4)c3C[C@H]2CN1C(=O)c1ccccc1	0.931 (inactive)	0.702	-1.29	-2.94 (inactive)	0.168 (inactive)	0.569 (inactive)
C=C(/C(=C/C[C@@H](OC(=O)c1ccncc1)c1cccc(OCCO)c1)c1cnc2ccccc2c1)C(C)C	0.601 (inactive)	0.602	-2.88	-4.48 (inactive)	0.242 (inactive)	0.258 (inactive)
O=C1OCC=C[C@H]2OC34C=CCN(c5ccc6ccccc6c5)C(=O)[C@H]3N(CCCCCO)C(=O)[C@@H]4[C@@H]12 (stereo not given in full)	0.407 (inactive)	0.351	-0.471	-4.6 (inactive)	0.464 (inactive)	0.0639 (inactive)
